Laboratory results published in article PMC12136788.
Positions count from the first letter of the chain named. Over roughly 5,800 sequences, “enrichment r” has its median near 0.54; the highest 2% begin near 16. The sample holds the highest values, similar sequences and a random draw of the others, so the mix is not that of the screen.

B1: ENSG00000150403:stop:overlap|stop_codon|ENSG00000150403|stop_codon|NA|stop_codon (ssRNA)
RNA: GGGAGUUCUACAGUCCGACGAUCUGUCCAGGUUCCUCAUGGGCAGUGCUCGGGGUGACAAAGAAGGCAACAGAACAGCCCUCUAGCAGAGCGUCAGUGCAGUCGUGUUAUCCCGGCUUUUACAGAAUAUUCUUGUCCUAUUUUCAACAGAGGAUUGAGCAUCA
B2: chr1:37566712:37566813:+|3pUTR|ENSG00000163879|unk|FALSE|unique (ssRNA)
RNA: GGGAGUUCUACAGUCCGACGAUCGCUUUAUUUCCCUAGCACUGGUGAAGGGCUUCAACUGUCAAACCUCAGAACAAAUGCAUUAGGGCCUUAGAAAUGUCAAUGGGGCAGGAAGAAAACACAAUUUCUAACUGCCUGUUUUUGCAACAGAGGAUUGAGCAUCA
B3: chr16:16142165:16142266:+|3pUTR|ENSG00000103222|msi1|total|mutant (ssRNA)
RNA: GGGAGUUCUACAGUCCGACGAUCAUUGAUGUGGGGUAAAUAUUAAGGAGAUGGCCUCAUGGGAAUUUGACCUUGACCCGAAACCGAGACUGAGAGUGAGCAACCAGCUGGAAGGUACUAUGCCAGUCCCCGCAGAAAAAUGUGCAACAGAGGAUUGAGCAUCA
B4: chr20:4701031:4701132:+|3pUTR|ENSG00000171867|msi1|total|mutant (ssRNA)
RNA: GGGAGUUCUACAGUCCGACGAUCCACCGUUUCUGUAAUUGGCUUUUGAAUCAAAGAACCGGGAGACAAUCUAAAAAAUAUCUCCGGUUGGAGAUGACAGAAAUAUGAUUGAUUUGAAGUGGAAAAAGAAAUUCUGUUAAUGUUCAACAGAGGAUUGAGCAUCA
B5: chr19:21059139:21059240:+|3pUTR|ENSG00000118620|unk|total|mutant (ssRNA)
RNA: GGGAGUUCUACAGUCCGACGAUCGUAAAAAUGAAAAUAUUUAAUCCAAAAUUAAGUCUAUGUAAAUAUCAGAGAAUUUACUGCCGAAAUAUAUAAGGCACUGAGACUUCAGAUAUUAUACUAAAUCAGAGUGCUGAGUACCGACAACAGAGGAUUGAGCAUCA
B6: chr17:42200006:42200107:-|3pUTR|ENSG00000173757|unk|total|mutant (ssRNA)
RNA: GGGAGUUCUACAGUCCGACGAUCAAGCUGCCGUUUGCCUUGGCUUGGUUUCAUACACUGAUUUAUUUUUCUAUGCCAGGCAGCCGAGUCUCUCUGCCUCUGAGGAGCAGGCUACCCGCAUCCCACUCAGCCCCUCCCUACCCCCAACAGAGGAUUGAGCAUCA
B7: chr20:3582170:3582271:+|CDS|ENSG00000088812|msi1|FALSE|bound_elsewhere (ssRNA)
RNA: GGGAGUUCUACAGUCCGACGAUCGGCCUUCGGAAGAUCAAUGUGUCCUACUGGUGCUGGGAAGAUAUGUCCCCAUUUACAAAUAGUUUACUACAGUGGAUGCCGUCUGAGCCCAGUGAUGCUGGAUUCUGUGGAAUUUUAUCACAACAGAGGAUUGAGCAUCA
B8: chr3:10101824:10101929:+|3pUTR|ENSG00000144554|unk|total|mutant (ssRNA)
RNA: GGGAGUUCUACAGUCCGACGAUCAAAAUCUCUGAGUCAUGAUUCUGGACUUUGGGAGCCCGUUUUGAAACUCUGAUUUAUUGCCGAACUCCGGCUUGUACCAAUUUUACAAAUAAAUUCUGUUCUAAGUUCUGCCUCAGUUGCCAACAGAGGAUUGAGCAUCA
B9: ENSG00000166086:stop:overlap|stop_codon|ENSG00000166086|stop_codon|NA|stop_codon (ssRNA)
RNA: GGGAGUUCUACAGUCCGACGAUCUCCUGCUGCUGCUUUUCAGGGAGUCAAGUCUAGUCUGCUUUCCAAGGCUGCAUUCUAAGUAGUGAAGCCUCAACUUCAUAUUUACCUAAAGCAGGACACCACACUCUUCCCCUGGCAGCCCAACAGAGGAUUGAGCAUCA
B10: chr1:173734013:173734119:+|CDS|ENSG00000076321|unk|FALSE|unique (ssRNA)
RNA: GGGAGUUCUACAGUCCGACGAUCCAUUGACGAGAGGGCUAUGGAAUUACUGAUUGACUUUGCGUAUACCUCCCAGAUAACAGUAGAAGAGGGCAAUGUUCAGACUCUUCUGCCAGCUGCUUGCCUCCUCCAGCUGGCAGAAAUCAACAGAGGAUUGAGCAUCA
B11: chr10:73251842:73251943:-|CDS|ENSG00000182180|msi1|FALSE|unique (ssRNA)
RNA: GGGAGUUCUACAGUCCGACGAUCUCGGCCGUUCUACCGCAUUGUGGCUGCUCACAACAAGUGUCCCAGGGAUGGCCGUUUCGUAGAGCAGCUGGGCUCCUAUGAUCCAUUGCCCAACAGUCAUGGAGAAAAACUCGUUGCCCUCAACAGAGGAUUGAGCAUCA
B12: chr7:44121865:44121972:-|CDS|ENSG00000106628|unk|FALSE|unique (ssRNA)
RNA: GGGAGUUCUACAGUCCGACGAUCGUGCCAGUGGCAACCUACACCAACUCCUCACAACCCUUCCGGCUAGGAGAGCGCAGCUUUAGCCGGCAGUAUGCCCACAUUUAUGCCACCCGCCUCAUCCAAAUGAGACCCUUCCUGGAGCAACAGAGGAUUGAGCAUCA
B13: chr6:31137533:31137950:-|three_prime_utr|ENSG00000204538|control|control|control (ssRNA)
RNA: GGGAGUUCUACAGUCCGACGAUCGCAUCUCCAGGCACCCACGCCCUCUCCACCCUCUGAUUCCCCGUGAAUUCUUCCCAAUUUAGCCUGUCUCCUUAAACCUCUUCCUCAUUCCCUCGGUUUUAUUCUGAACCCGUAAGGUGGCAACAGAGGAUUGAGCAUCA
B14: ENSG00000136451:be:win_2451|3pUTR|ENSG00000136451|bound_else_gene|NA|bound_elsewhere_windowed (ssRNA)
RNA: GGGAGUUCUACAGUCCGACGAUCUUUAAAUUGGAAGACGCUGGAGGCACUGGGAUGUGAUAUGCCCCUCUCUCUCCCAAUCAGAGCCUGUUGAUAUUACAACAGGGACAGAUGUGUUAGUUGCUCACUAGAGUUUAUGUCUUACAACAGAGGAUUGAGCAUCA
B15: ENSG00000136451:be:win_2501|3pUTR|ENSG00000136451|bound_else_gene|NA|bound_elsewhere_windowed (ssRNA)
RNA: GGGAGUUCUACAGUCCGACGAUCUCCCAAUCAGAGCCUGUUGAUAUUACAACAGGGACAGAUGUGUUAGUUGCUCACUAGAGUUUAUGUCUUAUAUUAAAUUGUAUACAGUUUUUAUUCUAACCACUAACUAGGUAGUGUAUGCAACAGAGGAUUGAGCAUCA
B16: chr9:76611375:76614569:-|three_prime_utr|ENSG00000106772|control|control|control (ssRNA)
RNA: GGGAGUUCUACAGUCCGACGAUCAUGUUACCUUUUUCCACUUUGCACUACCUGGUGCCAUUCUAAAUUUCUAAGGGGAAAAAUAGAAAGUUUGUUUACUCUUAAGAUAUUUUAUGAAAUUGUGUGUACUUUCCUAUUUUGCCACAACAGAGGAUUGAGCAUCA
B17: chr1:214663888:214664008:+|3pUTR|ENSG00000117724|msi1|FALSE|bound_elsewhere (ssRNA)
RNA: GGGAGUUCUACAGUCCGACGAUCAGGAGAAAACAAUUCCUUAGAAGUCUUAAAUAUAUUGUACUCUUUAGAUCUCCCAUGUGUAGGUAUUGAAAAAGUUUGGAAGCACUGAUCACCUGUUAGCAUUGCCAUUCCUCUACUGCACAACAGAGGAUUGAGCAUCA
B18: ENSG00000070961:be:win_251|CDS|ENSG00000070961|bound_else_gene|NA|bound_elsewhere_windowed (ssRNA)
RNA: GGGAGUUCUACAGUCCGACGAUCUGUUUGGAAAGAAUUUUAUACCUCCUAAAAAGCCAAAAACCUUUCUUCAAUUAGUAUGGGAAGCAUUACAAGAUGUCACUUUAAUUAUAUUAGAAAUUGCAGCCAUAGUAUCAUUGGGCCCAACAGAGGAUUGAGCAUCA
B19: chr1:214663888:214664008:+|3pUTR|ENSG00000117724|msi1|total|mutant (ssRNA)
RNA: B17 RNA with U41C, A42C, U68C, A69C, U83C, A84C, U120C, A121C
B20: chr13:110149936:110150037:-|3pUTR|ENSG00000187498|msi1|FALSE|unique (ssRNA)
RNA: GGGAGUUCUACAGUCCGACGAUCUUCUUGUAUUAUAAUUAAUUUUCUACCCCCAGAGAUAAAUGUUUGUUUAUAUCACUGUCUAGCUGUUUCAAAAUUUAGGUCCCUUGGUCUGUACAAAUAAUAGCAAUGUAAAAAUGGUUUCAACAGAGGAUUGAGCAUCA
B21: ENSG00000136451:be:win_2551|3pUTR|ENSG00000136451|bound_else_gene|NA|bound_elsewhere_windowed (ssRNA)
RNA: GGGAGUUCUACAGUCCGACGAUCUCACUAGAGUUUAUGUCUUAUAUUAAAUUGUAUACAGUUUUUAUUCUAACCACUAACUAGGUAGUGUAUGCCCCUUCAGAACAUGCAGAGUGUAUCUUUUUUUAAAUUUCUCCUUCCGUUCAACAGAGGAUUGAGCAUCA
B22: chr6:57184343:57184440:+|3pUTR|ENSG00000112208|msi1_unk|FALSE|overlapping (ssRNA)
RNA: GGGAGUUCUACAGUCCGACGAUCUCUUCAGUUUUGUGAAUAACAAAACUAGCAAUAUUUUAAUUAUCUAUCUAGAGAUUUUUUAGAUUGAAUUCUUGUCUUGUACUAGGAUCUAGCAUAUUUCACUAUUCUGUGGAUGAAUACCAACAGAGGAUUGAGCAUCA
B23: ENSG00000070961:be:win_301|CDS|ENSG00000070961|bound_else_gene|NA|bound_elsewhere_windowed (ssRNA)
RNA: GGGAGUUCUACAGUCCGACGAUCUUAGUAUGGGAAGCAUUACAAGAUGUCACUUUAAUUAUAUUAGAAAUUGCAGCCAUAGUAUCAUUGGGCCUUUCUUUUUAUCAGCCUCCAGAAGGGGAUAAUGCACUUUGUGGAGAAGUUCAACAGAGGAUUGAGCAUCA
B24: chr12:89642165:89642281:-|CDS|ENSG00000070961|unk|FALSE|bound_elsewhere (ssRNA)
RNA: GGGAGUUCUACAGUCCGACGAUCGCCAAAAACCUUUCUUCAAUUAGUAUGGGAAGCAUUACAAGAUGUCACUUUAAUUAUAUUAGAAAUUGCAGCCAUAGUAUCAUUGGGCCUUUCUUUUUAUCAGCCUCCAGAAGGGGAUAACAACAGAGGAUUGAGCAUCA
B25: chr13:110149936:110150037:-|3pUTR|ENSG00000187498|msi1|total|mutant (ssRNA)
RNA: B20 RNA with U83C, A84C, U99C, A100C, U124C, A125C

What follows are binders tested against MSI1 full-length (mouse, UniProt Q61474 1-362) (assay: nsRBNS (natural sequence RNA bind-n-seq); RBNS binding buffer (assumed for nsRBNS): 25 mM Tris pH 7.5, 150 mM KCl, 3 mM MgCl2, 0.01% Triton X-100, 500 ug/ml BSA, 20 U/ml SUPERase-In, 4 C; UNK is unkempt and MSI1 is Musashi-1; names of the RNAs are library labels; protein concentration not given here; high values mean tight binding).
MSI1 full-length, sequence (Q61474 whole entry): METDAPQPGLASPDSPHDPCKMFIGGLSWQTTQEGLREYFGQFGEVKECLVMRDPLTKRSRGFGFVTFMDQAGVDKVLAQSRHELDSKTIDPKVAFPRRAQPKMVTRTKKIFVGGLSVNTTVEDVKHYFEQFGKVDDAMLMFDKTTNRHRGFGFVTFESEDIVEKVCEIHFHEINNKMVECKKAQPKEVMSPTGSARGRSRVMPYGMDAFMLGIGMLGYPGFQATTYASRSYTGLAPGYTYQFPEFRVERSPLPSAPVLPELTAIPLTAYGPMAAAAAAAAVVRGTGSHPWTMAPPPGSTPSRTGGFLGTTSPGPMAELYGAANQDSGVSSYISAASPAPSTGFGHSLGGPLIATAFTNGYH
With B1 the binding signal was 0.829 enrichment R. Work on B2 yielded a binding signal of 0.39 enrichment R. B3 gave a binding signal of 0.411 enrichment R. Work on B4 yielded a binding signal of 0.277 enrichment R. Work on B5 yielded a binding signal of 4.16 enrichment R. With B6 the binding signal was 0.705 enrichment R. For B7, the binding signal was 0.86 enrichment R. In the case of B8, the binding signal is reported as 0.338 enrichment R. In the case of B9, the binding signal is reported as 0.461 enrichment R. With B10 the binding signal was 1.23 enrichment R. B11 was tested, and the binding signal was 0.318 enrichment R. B12 was tested, and the binding signal was 0.629 enrichment R. With B13 the binding signal was 0.944 enrichment R. With B14 the binding signal was 1.47 enrichment R. B15 showed a binding signal of 25.2 enrichment R. Binder B16 has a binding signal of 1.45 enrichment R. Work on B17 yielded a binding signal of 16.4 enrichment R. Work on B18 yielded a binding signal of 17.2 enrichment R. For B19, the binding signal was 0.406 enrichment R. Work on B20 yielded a binding signal of 30.3 enrichment R. In the case of B21, the binding signal is reported as 10.4 enrichment R. Binder B22 has a binding signal of 4.43 enrichment R. For B23, the binding signal was 9.77 enrichment R. With B24 the binding signal was 9.09 enrichment R. Binder B25 has a binding signal of 3.28 enrichment R.
